Measured values published in PubChem BioAssay AID1159580 (chemical genetic matrix, 2015).
Screen size: about 5,500 compounds; about 2,000 (36%) were called active. Roughly 18% stayed inconclusive and do not appear here. No stated cut-off is given here; in the data, active means normalized growth mostly below about 0.91 (no sharp cut-off); inconclusive means no clear call, values can overlap the other calls; inactive means mostly above about 0.92. The list shows a part of the results.

Assay: chemical genetic growth profiling, strain panel (AID 1159580);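 further: tested at 20 µM; growth read once vehicle control cultures reached saturation at 30 °C; 1 = growth at the plate median or of vehicle wells; lower values mean less growth of the strain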
Conditions: growth OD
[1] = S. cerevisiae deletion strains, locus YAL013W, strain DEP1, active compounds read low
[2] = S. cerevisiae deletion strains, locus YBR229C, strain ROT2, active compounds read low
[3] = S. cerevisiae deletion strains, locus YDL101C, strain DUN1, active compounds read low
[4] = S. cerevisiae deletion strains, locus YDR150W, strain NUM1, active compounds read low
[5] = S. cerevisiae deletion strains, locus YEL061C, strain CIN8, active compounds read low
[6] = S. cerevisiae deletion strains, locus YGR078C, strain PAC10, active compounds read low
[7] = S. cerevisiae deletion strains, locus YHR030C, strain SLT2, active compounds read low
[8] = S. cerevisiae deletion strains, locus YHR087W, strain rtc3, active compounds read low
[9] = S. cerevisiae deletion strains, locus YJR043C, strain POL32, active compounds read low
[10] = S. cerevisiae deletion strains, locus YJR075W, strain HOC1, active compounds read low
[11] = S. cerevisiae deletion strains, locus YLR039C, strain RIC1, active compounds read low
[12] = S. cerevisiae deletion strains, locus YLR058C, strain SHM2 (second series), active compounds read low
[13] = S. cerevisiae deletion strains, locus YLR085C, strain ARP6, active compounds read low
[14] = S. cerevisiae deletion strains, locus YLR262C, strain YPT6, active compounds read low
[15] = S. cerevisiae deletion strains, locus YML094W, strain GIM5, active compounds read low
[16] = S. cerevisiae deletion strains, locus YMR219W, strain ESC1, active compounds read low
[17] = S. cerevisiae deletion strains, locus YMR263W, strain SAP30, active compounds read low
[18] = S. cerevisiae deletion strains, locus YNL153C, strain GIM3, active compounds read low
[19] = S. cerevisiae deletion strains, locus YNL298W, strain CLA4 (second series), active compounds read low
[20] = S. cerevisiae deletion strains, locus YNL322C, strain KRE1, active compounds read low
[21] = S. cerevisiae deletion strains, locus YNR030W, strain Alg12, active compounds read low
[22] = S. cerevisiae deletion strains, locus YPL055C, strain LGE1, active compounds read low
[23] = S. cerevisiae deletion strains, locus YPL241C, strain CIN2, active compounds read low
[24] = S. cerevisiae deletion strains, locus YPR135W, strain CTF4, active compounds read low
[25] = S. cerevisiae deletion strains, locus YNL128W, strain TEP1, active compounds read low
[26] = S. cerevisiae deletion strains, locus YAL040C, strain CLN3, active compounds read low
[27] = S. cerevisiae deletion strains, locus YCL061C, strain MRC1 (second series), active compounds read low
[28] = S. cerevisiae deletion strains, locus YER002W, strain NOP16, active compounds read low
[29] = S. cerevisiae deletion strains, locus YNL175C, strain NOP13, active compounds read low
[30] = S. cerevisiae deletion strains, locus YNL197C, strain WHI3, active compounds read low
[31] = S. cerevisiae deletion strains, locus YNL224C, strain SQS1, active compounds read low
[32] = S. cerevisiae deletion strains, locus YOR083W, strain WHI5 (second series), active compounds read low

Measured: normalized growth

COc1ccccc1C1CCN(Cc2ccc3ccccc3c2)CC1
inactive: [1] 0.981 | [2] 0.965 | [3] 0.973 | [4] 1 | [5] 0.915 | [6] 0.986 | [8] 0.987 | [9] 1.01 | [10] 0.99 | [11] 0.98 | [12] 0.985 | [13] 0.91 | [14] 0.904 | [15] 0.885 | [16] 1 | [17] 1.01 | [18] 0.962 | [19] 0.888 | [20] 0.989 | [21] 0.963 | [22] 1.02 | [23] 0.911 | [24] 0.773
active: [7] 0.529 | S. cerevisiae strains, strain wild type, active compounds read low 0.885

COc1ccccc1C1CCN(C(=O)c2ccc(F)cc2)CC1
inactive: [1] 0.981 | [2] 0.986 | S. cerevisiae deletion strains, locus YCL061C, strain MRC1, active compounds read low 0.989 | [3] 0.994 | S. cerevisiae deletion strains, locus YDL134C, strain PPH21, active compounds read low 0.983 | [4] 0.988 | [5] 0.965 | [6] 0.982 | [7] 0.754 | [8] 1.01 | [9] 0.987 | [10] 1 | [11] 1.03 | [12] 0.981 | [13] 0.901 | [14] 1.01 | [15] 0.944 | [16] 0.976 | [17] 0.994 | [25] 0.986 | [18] 0.989 | [19] 0.982 | [20] 0.978 | [21] 0.967 | S. cerevisiae deletion strains, locus YOL006C, strain TOP1, active compounds read low 0.852 | [22] 0.926 | [24] 0.975

COc1ccccc1N1CCN(CCCCNC(=O)c2ccc3ccccc3c2)CC1
inactive: [26] 0.951 | [27] 0.988 | S. cerevisiae deletion strains, locus YDR363W, strain ESC2, active compounds read low 1.03 | [28] 0.996 | [6] 0.981 | [17] 0.978 | S. cerevisiae deletion strains, locus YMR307W, strain GAS1, active compounds read low 0.995 | [29] 1.03 | [30] 1.01 | [31] 0.983 | [32] 1.06 | [22] 0.999

Nc1cc(Cl)c(NC2=NCCN2)c(Cl)c1
inactive: [26] 0.982 | [27] 1 | [28] 1 | S. cerevisiae deletion strains, locus YGR229C, strain SMI1, active compounds read low 1.01 | [10] 0.998 | [25] 1 | [18] 0.987 | [29] 1.02 | [30] 1 | [31] 1.02 | [32] 1.04 | [23] 1
